Test results from article PMC4336329 (PLoS ONE, 2015).
The campaign covered roughly 310,000 compounds. About 14,000 (4.5%) showed an effect of 50% or more. The effect is printed as a negative number. Many of the other results were omitted from the sample, so strong results are more common in it than they were.

Biological target: human ether-à-go-go-related gene (hERG) potassium channel (human, UniProt Q12809)
Test: primary screen, population patch clamp on CHO cells stably expressing hERG; higher = less effect of the substance
Protocol: Briefly, Chinese hamster ovary (CHO) cells stably expressing the hERG channel were dislodged from tissue culture flasks and dispensed into PPC plates. […] During the recording, background leak currents were estimated by a 100 ms step to -80 mV from an initial holding potential of -70 mV and subtracted from the subsequent current measurement. The campaign was conducted in two phases using slight differences in recording protocol. In the first phase, the initial voltage pulse used a 100 ms step to -30 mV from a holding potential of -70 mV, a 2 s conditioning step to +25 mV, and a 2 s test step to -30 mV. During the second phase of the screen, the potential during the conditioning step was raised to +45 mV. In both phases of the campaign, a secondary voltage pulse was applied using the same parameters as the second phase initial pulse. The initial and secondary pulses were applied in the absence of compound, and upon application of 1 μM and 10 μM test concentrations. […]
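Also: peak tail current of the secondary pulse compared with the same well before compound.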

Chain of human ether-à-go-go-related gene (hERG) potassium channel (Q12809 whole entry, looked up): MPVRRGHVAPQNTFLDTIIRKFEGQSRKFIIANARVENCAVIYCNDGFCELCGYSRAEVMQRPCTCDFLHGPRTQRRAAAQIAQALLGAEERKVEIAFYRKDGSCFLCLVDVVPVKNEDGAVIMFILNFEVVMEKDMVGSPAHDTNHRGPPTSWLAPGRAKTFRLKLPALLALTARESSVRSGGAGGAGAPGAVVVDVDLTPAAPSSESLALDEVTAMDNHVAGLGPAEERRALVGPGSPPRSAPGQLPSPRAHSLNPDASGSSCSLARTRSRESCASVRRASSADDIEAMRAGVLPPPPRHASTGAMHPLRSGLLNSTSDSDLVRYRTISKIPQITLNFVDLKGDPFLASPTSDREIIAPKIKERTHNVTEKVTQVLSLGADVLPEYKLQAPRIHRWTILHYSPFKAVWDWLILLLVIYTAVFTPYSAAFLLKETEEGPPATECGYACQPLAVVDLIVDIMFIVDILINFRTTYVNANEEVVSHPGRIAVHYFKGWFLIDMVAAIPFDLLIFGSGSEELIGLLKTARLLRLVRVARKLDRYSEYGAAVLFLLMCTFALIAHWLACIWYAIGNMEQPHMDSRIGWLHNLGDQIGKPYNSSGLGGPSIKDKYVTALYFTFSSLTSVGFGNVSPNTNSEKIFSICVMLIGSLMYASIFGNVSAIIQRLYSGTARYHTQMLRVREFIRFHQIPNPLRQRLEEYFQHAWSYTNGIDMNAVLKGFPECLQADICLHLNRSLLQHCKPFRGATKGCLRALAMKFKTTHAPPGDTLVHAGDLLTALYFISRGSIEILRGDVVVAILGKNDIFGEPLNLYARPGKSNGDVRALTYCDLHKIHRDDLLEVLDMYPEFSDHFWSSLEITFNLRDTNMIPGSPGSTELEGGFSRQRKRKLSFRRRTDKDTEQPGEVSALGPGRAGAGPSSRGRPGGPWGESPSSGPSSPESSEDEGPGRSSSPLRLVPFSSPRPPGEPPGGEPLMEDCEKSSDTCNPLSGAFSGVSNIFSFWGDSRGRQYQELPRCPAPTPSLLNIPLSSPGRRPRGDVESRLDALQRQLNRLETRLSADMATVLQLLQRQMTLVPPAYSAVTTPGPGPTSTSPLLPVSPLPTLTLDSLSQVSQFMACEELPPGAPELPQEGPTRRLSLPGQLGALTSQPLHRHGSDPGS

Structure (SMILES)	hERG current change (%, negative = inhibition) at 10uM
CN1CCCN(C(=O)c2ccc(Cl)cc2)CC1	5.68%
Cl.Clc1cccc(Cl)c1CNC1CCCC1	13.5%
Cc1ccc(-n2c(C)nnc2SCC(=O)N2CCc3ccccc3C2)cc1	-53.3%
O=C(Nc1ccc(F)cc1F)NC1CCN(S(=O)(=O)c2ccc(F)cc2)CC1	9.78%
COc1cccc(NC(=O)N(CCN(C)C)C(C)c2cccnc2)c1 (centres unmarked)	-20.7%
CC(C)(C)n1cnc2cc(NCc3cccs3)ccc21	-28.2%
CC(O)CN1CC(O)=C(c2nc3ccccc3s2)C1=N (centres unmarked)	3.89%
CCOc1ccc(CCNC(=O)CCS(=O)(=O)c2ccc(Br)cc2)cc1OCC	13.8%
CC(=O)N1CCN(c2ccc(Nc3nc(C)nc4c3oc3ccccc34)cc2)CC1.Cl	-51.3%
Cc1cc(C(=O)N2CCCC(N3CCN(c4cccc(C(F)(F)F)c4)CC3)C2)n[nH]1 (centres unmarked)	-53.2%
Cc1cc(C)c(NC(=O)COC(=O)c2c(C)noc2C)c(Cl)c1	13.8%
COc1cc(C(=O)NCC(c2ccco2)N2CCCC2)ccc1OCc1ccccc1 (centres unmarked)	-40.5%
CCN(CC)CCNC(=O)c1cc2c(-c3cccc(OC)c3)nn(C)c2s1	-31.8%
CCn1c(SCC(=O)Nc2ccc(F)cc2)nnc1-c1cnccn1	-56.8%
CCc1ccc(CNCc2ccc(OCC(O)CN(C)Cc3ccccc3)cc2)nc1 (centres unmarked)	-17.4%
CCOC(=O)C(CCCCOc1ccc([N+](=O)[O-])cc1)C(=O)OCC	-54.8%
Cc1ccc(NCN2C(=O)C3CC=CCC3C2=O)cc1 (centres unmarked)	2.67%
CC1(C)CC(C(CCN(Cc2ccccc2)C(=O)c2ccco2)c2ccc(F)cc2)CCO1 (centres unmarked)	-10.4%
COCCCNc1nc2c(c(=O)[nH]c(=O)n2C)n1CC(O)COc1cccc(C)c1 (centres unmarked)	-2.66%
O=C(CSCc1ccccc1Br)N/N=C/c1ccc(OCC(=O)N2CCCCC2)cc1	-15.9%
Cc1ccc(C(=O)N2CCN(C34CC5CC(CC(C5)C3)C4)CC2)o1	-29.4%

Structure (SMILES)	hERG current change (%, negative = inhibition) at 10uM
CCc1cccc(C)c1NC(=O)C1CCCN1C(=O)NCc1ccccc1 (centres unmarked)	18.4%
CC1=NN(C(=O)c2ccccc2Cl)C(O)(c2cccnc2)C1 (centres unmarked)	17.8%
Cc1ccc(-n2c(SCC(=O)N3CCOCC3)nnc2-c2cccnc2)cc1C	-16.9%
CCCCN1C(=O)c2ccc(C(=O)Nc3cccc(C)c3C)cc2C1=O	17.2%
COc1ccc(OC)c(C2=NOC(C(=O)NCc3cccnc3)C2)c1 (centres unmarked)	-62%
COc1cc(OC)c(C#N)c(S(=O)(=O)Cc2ccccc2)c1	-3.9%
COc1ccc(NC(=O)CN2CCN(CC(=O)Nc3ccccc3Cl)CC2)cc1	-74.1%
COC(=O)c1cc2occc2n1Cc1ccc(Cl)cc1	9.68%
Cn1c(SCC(=O)N2CCCc3ccccc32)nnc1-c1c[nH]c2ccccc12	-10.2%
CCCCN(C)CCNC(=O)C1CCN(S(=O)(=O)c2cccc3nsnc23)CC1	-15.3%
Cc1ccc(CNC(=O)C2CC3Cn4c(nc5cc(Cl)c(Cl)cc54)C3N2C)o1 (centres unmarked)	-58.5%
Cc1cccc(OCC(O)CN2CCNCC2)c1.Cl (centres unmarked)	26.5%
CSc1ncccc1C(=O)OCC(=O)N(CC(C)C)C1CCS(=O)(=O)C1 (centres unmarked)	-0.0479%
O=C(CSc1nncs1)N1CCN(C(=O)c2ccco2)CC1	5.31%
CN(Cc1ccccc1)C(=O)CCC1CCN(C(=O)CCC(F)(F)F)CC1	-4.45%
COc1ccc(C2/C(=C(/O)c3ccc(C)cc3)C(=O)C(=O)N2C)cc1 (centres unmarked)	-2.36%
CS(=O)(=O)N(CC(=O)NCCC1=CCCCC1)c1cccc([N+](=O)[O-])c1	-32.4%
CSc1ccccc1C(=O)N1CCC(CCC(=O)NC2CC2)CC1	11.6%
COc1ccc2c(c1)CCc1sc(NC(=O)c3ccc(C)cc3)nc1-2	10.9%
O=C(C1=C[C@H](c2ccccc2)C[C@H](OCCCCO)O1)N1CCN(Cc2ccccc2)CC1	-38.9%
Cc1occc1-c1nnc(SCC(=O)N2CCN(c3ccccc3)CC2)n1C	-27.8%

Structure (SMILES)	hERG current change (%, negative = inhibition) at 10uM
O=C(O)CCCCCN1C(=O)/C(=C\c2ccc(-c3ccc(Cl)cc3)o2)SC1=S	18%
Cc1ccc2nc(SCc3ccc([N+](=O)[O-])cc3)[nH]c2c1	-65.1%
O=C(Nc1ccc(NC(=O)c2cccs2)cc1)c1ccc2c(c1)OCCO2	15.6%
O=C1OCCN1C(=O)[C@H]1[C@H](c2ccc(Cl)cc2)C(c2cccc(Cl)c2)=NN1c1ccccc1	14%
CC1=C(OC(=O)C(C)(C)C)C(C)(C)C(c2ccccc2)OC1=O (centres unmarked)	-13.4%
COc1ccccc1S(=O)Cc1ccc(C(=O)NCCc2ccc(Cl)cc2)o1 (centres unmarked)	-65.4%
Cc1ccc(NC(=O)NCc2ccccn2)cc1	37.7%
Cn1c(SCCOc2ccccc2Cl)nnc1-c1cccs1	-35%
O=C1N=C(N2CCOCC2)S/C1=C\C=C/c1ccccc1	-58.2%
NC(=O)N/N=C/c1cn(-c2ccccc2)nc1-c1cccnc1	4.92%
COc1ccc(CNc2nc3ccccc3n2C(C)C)cc1	-18.7%
CC(=O)c1ccc(S(=O)(=O)N2CCN(C(=O)CSc3ccc(F)cc3)CC2)cc1	11.7%
S=C(NCc1ccccc1)Nc1ccc(Cl)cc1	-25.1%
CN(c1ccc(C(=O)N/N=C/c2cccc([N+](=O)[O-])c2)cc1)S(=O)(=O)c1ccccc1	1.88%
O=C(O)/C=C/c1cnc2ccccc2c1	19.1%
CCn1cc(/C=C(\NC(=O)c2ccccc2OC)C(=O)NCCCN2CCOCC2)c2ccccc21	-7.61%
CC(C)c1ccccc1OCCCN1CCCC1.O=C(O)C(=O)O	-33.1%
CCCCn1c(=NC(=O)c2ccco2)c(C(=O)OCC)cc2c(=O)n3ccccc3nc21	-71.7%
CC(=O)c1ccc(N/N=C2/CCCNC2=O)cc1	11.3%
O=C(N/C(=C/c1cccc([N+](=O)[O-])c1)C(=O)N1CCCCCC1)c1ccco1	-28.2%
CN(C)CCCN(C(=O)CCc1ccccc1)c1nc2ccc(F)cc2s1.Cl	-70.1%

Structure (SMILES)	hERG current change (%, negative = inhibition) at 10uM
CCn1c(CSc2nc3ccccc3s2)nnc1SCC(=O)c1ccc(Cl)cc1	6.76%
O=C1CCC(=O)N1c1ccc(NC2CCN(Cc3ccccc3)CC2)c([N+](=O)[O-])c1	2.23%
CCCN1CCC(=O)N([C@H](CO)CC(C)C)CC1	20%
O=C1NC(=S)N/C1=C/c1cc([N+](=O)[O-])ccc1O	12.8%
COc1ccc(/C(C)=N/NC(=O)c2nnn(-c3nonc3N)c2-c2ccccc2)cc1	19.8%
COc1ccc2[nH]c3c(NCCCOC(C)C)ncnc3c2c1	9.68%
O=S(=O)(/C=C/c1cccc(Br)c1)N1CCOCC1	-6.85%
COc1ccc(OC)c(CC(=O)O)c1	10.8%
CC1Cc2cc(S(=O)(=O)N3CCCC(C(=O)N4CCCCC4)C3)ccc2N1C(=O)C1CC1 (centres unmarked)	-4.84%
O=C(COc1ccc2c(c1)CCC2)N1CCN(c2ccc(F)cc2)CC1	-2.53%
CCOC(=O)Cn1ccc(NC(=O)COc2ccc(F)cc2F)n1	-2.52%
CCNC(=S)N/N=C(\C)c1cccc([N+](=O)[O-])c1	-45.9%
Cc1ccc(-c2csc(NC(CO)c3nc4ccccc4n3CCOCCO)n2)cc1 (centres unmarked)	-47.3%
CCOc1cc(C(=S)N2CCOCC2)ccc1OS(=O)(=O)c1ccccc1	-10%
Brc1ccc(CSc2ccc3nnc(-c4ccccn4)n3n2)cc1	-67.1%
COc1ccc(/C=C(/NC(=O)c2ccccc2)C(=O)NCc2ccco2)cc1	27%
CC(C)c1ccc(N(C(=O)c2ccc3c(c2)OCO3)C2C=CS(=O)(=O)C2)cc1 (centres unmarked)	-66.2%
CC(=O)N1c2ccc(S(=O)(=O)N(C)c3cc(C)ccc3C)cc2CC1C (centres unmarked)	-8.67%
CCCCOP(=O)(c1ccc(N(C)C)cc1)C(O)c1ccc(C(C)C)cc1 (centres unmarked)	-13%
COC(=O)COc1ccc2c(=O)c(Oc3ccccc3Br)coc2c1	14%
